# In the supplement of paper PMC13380429:
# Values without a mark were called inactive.
# Test system: Vero E6 infected with SARS-CoV-2
# Test: inhibition of SARS-CoV-2 cytopathic effect; higher = more antiviral protection, active = above 15
# Details: 48 h
SMILES,inhibition of SARS-CoV-2 cytopathic effect (1 nM) [%],inhibition of SARS-CoV-2 cytopathic effect (8.33 nM) [%],inhibition of SARS-CoV-2 cytopathic effect (100 nM) [%],inhibition of SARS-CoV-2 cytopathic effect (833.33 nM) [%],inhibition of SARS-CoV-2 cytopathic effect (10000 nM)
O=C(CBr)N1CC([N+](=O)[O-])([N+](=O)[O-])C1,1.69,-0.07,-1.43,-1.12,0.95%
CC(C)c1c2cc(-c3ccnc(N[C@H]4CC[C@H](NC5CCOCC5)CC4)n3)ccc2nn1C,-0.19,-1.61,-2.09,-20.8,-0.88%
COCCc1ccc(OCC(O)CNC(C)C)cc1 (stereo not given) [metoprolol],2,1.22,-0.12,-0.66,1.25%
O=C(CCCl)NCCc1ccccc1 [fenaclon],4.5,-2.28,0.58,-1.53,-1.25%
CCCNS(=O)(=O)Nc1ncnc(OCCOc2ncc(Br)cn2)c1-c1ccc(Br)cc1 [macitentan],0.7,-1.57,-0.9,1.28,4.76%
CON(C)C(=O)[C@H](O)[C@H](Cc1ccccc1)NC(=O)c1cc2cc(Cl)ccc2[nH]1,-0.47,0.53,1.7,1.24,4.39%
CSc1nc2ccc3nc(NC(=O)C(c4ccccc4)c4ccccc4)sc3c2s1,1.77,1.67,1.24,1.38,-1.25%
CN1C(=O)CC[C@H]1c1cccnc1 [cotinine],-0.33,-1.5,-0.09,0.39,0.17%
O=c1[nH]c(=O)n([C@H]2CCCO2)cc1F (racemic) [ftorafur],0.19,-1.89,6.11,-0.34,-2.89%
S=P(N1CC1)(N1CC1)N1CC1 [thiotepa],-0.94,1.88,0.45,-0.47,2.21%
NS(=O)(=O)c1ccc(NC(=O)Nc2ccc(F)cc2)cc1,1,-1.24,0.78,-1.65,-0.78%
COc1ccc(C(=O)c2ccccc2O)c(O)c1 [dioxybenzone],1.95,-0.38,-1.57,-0.76,2.94%
Nc1ncnc2c1ncn2[C@@H]1O[C@@H]2COP(=O)(O)O[C@H]2[C@H]1O [cyclic-AMP],3.59,-0.53,-1.76,-5.14,0.34%
CC(CCc1ccc(O)cc1)NCCc1ccc(O)c(O)c1 (stereo not given) [dobutamine],-0.38,-2.55,-1.12,-2.15,-0.94%
CCCS(=O)(=O)Nc1ccc(F)c(C(=O)c2c[nH]c3ncc(-c4ccc(Cl)cc4)cc23)c1F [vemurafenib],3.98,1.81,-0.86,2.45,4.29%
C#CCN[C@@H]1CCc2ccccc21 [rasagiline],0.63,-1.47,-1.63,-1.24,-0.6%
CC[C@H]1OC(=O)C[C@@H](O)[C@H](C)[C@@H](O[C@@H]2O[C@H](C)[C@@H](O[C@H]3C[C@@](C)(O)[C@@H](O)[C@H](C)O3)[C@H](N(C)C)[C@H]2O)[C@@H](CC=O)C[C@@H](C)C(=O)/C=C/C(C)=C/[C@@H]1CO[C@@H]1O[C@H](C)[C@@H](O)[C@@H](OC)[C@H]1OC,-4.49,-1.15,-2.1,-0.46,4.02%
CCCCCCCCc1ccc(CCC(N)(CO)CO)cc1 [fingolimod],0,2.1,-0.53,-4,15.2% (active)
COc1ccc(CC(=O)NC(/N=C(\NC#N)Nc2cccc3ncccc23)C(C)(C)C)cc1OC (stereo not given),-0.32,1.83,1.99,1.34,-0.99%
